An excerpt weighted towards active compounds, which were near 3.3% of everything screened.
MITF act: increases MITF-driven TRPM1 promoter luciferase signal. SK-MEL-5 TRPM1-promoter luciferase, 24 h; % of positive control, neutral wells = 0. AID 588334. 300,000 tested, 0.75% active. activation, % at 12.5 µM;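 active means mean activation of at least 80% with every replicate also reaching 80%; inconclusive means mean reaches 80% but some replicate falls short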;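 further: 0% = neutral control wells and 100% = parthenolide positive control wells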
GAA850 FXN act: activators of GAA850 frataxin (FXN) promoter | activation, % at 6 µM | 360,000 tested, 0.56% active | HEK293 lucGAA850 FXN promoter luciferase reporter, 24 h; percent of 10 µM SAHA response;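 active means activation above the average of all compounds screened plus 3 SD, cutoff fixed separately per campaign, cut at about 7.5% in these data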;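 further: 0% = DMSO wells and 100% = 10 µM SAHA wells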
Statin myotox sup: suppression of simvastatin myotoxicity; AID 602340; rescue of ATP level, % at 7.49 µM; C2C12 myotubes + simvastatin, ATP luminescence, 48 h; scaled: DMSO 0, geranylgeraniol control 100; 330,000 tested, 0.78% active;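 active means mean ATP rescue above about 67%, or every replicate alone reaching that limit, limit read from the data, passing the limit was not always enough; inconclusive means no clear call, values can overlap the other calls; inactive means mean under the limit and some replicate under it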;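 further: myotubes were challenged with 10 µM simvastatin during compound exposure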
esBAF inh: inhibitors of esBAF chromatin remodeling in mouse ES cells. Bmi1-luciferase knock-in reporter, 24 h; 100% = twice the neutral-well signal. reporter increase, % at 12.5 µM. 350,000 tested, 2% active; in the data active means activation above about 40%; inconclusive means no clear call, values can overlap the other calls;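 further: 0% = median of the plate's neutral control wells and 100% = double that signal; a rise in the Bmi1 reporter signal indicates esBAF inhibition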
Wnt bcat act: Wnt/beta-catenin pathway activation | Wnt/beta-catenin reporter cell assay, activator, plate reader | activation, % at 9.35 µM | 300,000 tested, 1.2% active | AID 743398; in the data active means activation above about 30%, passing the limit was not always enough; inconclusive means no clear call, values can overlap the other calls;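 further: 0% = neutral control wells and 100% = positive control wells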
* = called active by the depositor; ? = inconclusive; . = no result given.

SMILES	MITF act	GAA850 FXN act	Statin myotox sup	esBAF inh	Wnt bcat act
COc1ccc(S(=O)(=O)N(C)C[C@H]2Oc3ccc(NS(=O)(=O)c4cn(C)cn4)cc3C(=O)N([C@H](C)CO)C[C@H]2C)cc1	.	.	.	2	.
COc1ccc(C(=O)O/N=C(\N)c2ccccc2)cc1	49	0	1	-22	27
Cc1cc(C(=O)Cn2nc(C(=O)O)c3ccccc3c2=O)c(C)n1CCc1ccc(F)cc1	7	0	23	-4	2
COc1ccc(/C=C/C(=O)NC(=S)Nc2ccccn2)cc1	55	6	7	48*	12
CC(C)=CCC/C(C)=C/CNC(=O)C[C@H]1C[C@H](C(=O)N2CCCCC2)[C@@]2(CCc3ccccc3)c3[nH]c4cc(CCC(=O)N(C)C)ccc4c3CCN2C1=O	-41	-1	12	52*	1
C[C@@H]1CN([C@H](C)CO)C(=O)c2cc(NS(=O)(=O)c3ccc(F)cc3)ccc2O[C@H]1CN(C)Cc1ccc(C(=O)O)cc1	.	.	.	-3	.
O=C(c1ccc(-c2ccccc2)cc1)N1CCN(c2ccccc2)CC1	73	3	6	51*	12
COc1ccc(NC(=O)N(C)C[C@H]2Oc3ccc(NC(=O)Nc4ccc5c(c4)OCO5)cc3CC(=O)N([C@@H](C)CO)C[C@@H]2C)cc1	.	.	27	7	.
Cc1ccccc1NCc1nc2ccccc2n1C	.	5	-6	?	14
O=C(NCC1CCCO1)c1ccc2[nH]c3c(c2c1)CCCC3 (stereo not given)	41	4	-33	45*	4
C[C@H](CO)N1C[C@H](C)[C@H](CN(C)C(=O)Nc2ccc(F)cc2)OCCCC[C@H](C)Oc2ccc(NC(=O)Cc3ccccc3)cc2C1=O	.	.	107*	-1	.
COc1ccc(Cn2nnnc2CN(Cc2cc3ccc(C)cc3[nH]c2=O)C2CCCC2)cc1	-2	-2	0	1	.
CCCCOc1ccc(-c2cnc3ccccc3n2)cc1	15	6	.	.	.
NNc1nc(-c2ccccc2)nc2sc3c(c12)CCCC3	16	0	7	-22	.
CNC[C@H]1Oc2cc(C#Cc3ccccc3F)ccc2S(=O)(=O)N([C@H](C)CO)C[C@@H]1C	.	.	2	-3	.
Cc1nn2cc(-c3cccc(Cl)c3)cnc2c1Br	20	-2	.	.	6
Cc1ccc(-c2cn3nc(C)c(C)nc3n2)cc1	-63	-3	-13	-74	.
COC(=O)[C@@H]1[C@@H](CO)[C@@H]2Cn3c(ccc(-c4ccccc4F)c3=O)[C@@H]2N1C(=O)c1cnccn1	.	.	-18	-2	.
Cc1noc(C)c1S(=O)(=O)N(C)C[C@H]1Oc2ccc(NC(=O)C3CCCCC3)cc2CC(=O)N([C@@H](C)CO)C[C@@H]1C	.	.	1	1	.
Cn1cc(CNC(=O)c2ccc3nc(Cc4ccccc4F)oc3c2)cn1	84*	3	.	.	13
COc1ccc(NC(=S)NC(=O)c2ccccc2)cn1	74	5	.	.	19
Nc1c(C(=O)c2ccccc2)sc2nsc(SCCN3CCOCC3)c12	.	-1	.	.	40*
O=C(Nc1ccc(CSc2ccccc2)cc1)c1ccco1	59	7	-1	52*	29
COc1ccc2c(c1)CCc1c-2n[nH]c1C(=O)NCCC(C)C	55	4	-29	2	31*
Cc1snc2sc(C(=O)c3ccc(Br)cc3)c(N)c12	88*	2	.	.	.
SMILES	MITF act	GAA850 FXN act	Statin myotox sup	esBAF inh	Wnt bcat act
CCOc1cc(/C=N/NC(=O)N/N=C/c2ccc(O)c(OCC)c2)ccc1O	.	.	.	.	49*
O=C(NC(=S)N(CCO)Cc1ccccc1)c1ccc(S(=O)(=O)N2CCCC2)cc1	-1	1	.	.	45*
CC(C)(C)C(=O)c1sc(Nc2ccccc2)nc1N	122*	7	-42	57*	0
COc1ccccc1NC(=O)N1C[C@H](O)COC[C@@H]2O[C@H](CC(=O)NCCc3ccccc3)CC[C@H]21	.	.	-12	1	.
C[C@H]1CN([C@@H](C)CO)C(=O)c2cc(-c3cccc(C#N)c3)cnc2O[C@H]1CN(C)C(=O)c1cnccn1	.	.	-1	-7	.
COC(=O)c1ccc(N=NN2CCCCCC2)cc1	106*	7	.	.	0
Cc1cc(C(=O)COc2ncnc3sccc23)c(C)n1C	55	7	-32	55*	.
COc1ccc(NC(=O)CC2C(=O)NCCN2C(=O)c2ccc(Cl)cc2)cc1 (stereo not given)	-2	0	101*	-2	0
CCc1ccc(C(=O)CN2C(=O)NC3(CCCCCC3)C2=O)cc1	75	1	-70	64*	13
COc1ccc(S(=O)(=O)N(C)C[C@@H]2Oc3ccc(NC(=O)C4CCCCC4)cc3C(=O)N([C@@H](C)CO)C[C@@H]2C)cc1	.	.	-31	10	.
Cc1ccc(-c2cnc3c(c2)C(=O)N([C@@H](C)CO)C[C@H](C)[C@@H](CN(C)C(=O)c2cccc(F)c2)O3)cc1	.	.	15	-3	.
CCC(=O)N1CCc2cc(S(=O)(=O)CCC(=O)NCCc3ccc(OC)c(OC)c3)ccc21	-5	0	107*	-10	.
C[C@@H]1CN([C@@H](C)CO)S(=O)(=O)c2ccc(-c3cncnc3)cc2O[C@@H]1CN(C)C(=O)c1cccc(F)c1	.	.	10	-1	.
CSc1nc2ccc(NC(=O)c3ccco3)cc2s1	88*	6	.	.	.
O=C(Nc1cccc(-c2nnc(-c3ccccc3)o2)c1)C1CC1	66	7	-11	37	2
CC=Cc1ccc2n(c1=O)C[C@@H]1N[C@H]2[C@H](C(=O)NC2CCCCC2)[C@H]1CO (mixture of isomers)	.	.	7	-2	.
CCCN1CCC(=O)N([C@H](CSc2ccc(C)cc2)CC(C)C)CC1	98*	1	-30	46*	30
OCC[C@H]1C[C@@H](O)[C@H](O)[C@@]2(Cc3ccccc3O2)O1	4	1	118*	-6	11
Cc1ccc(N=Nc2c(N)nn3c(N)c(C#N)c(C)nc23)cc1	-39	0	3	-7	0
CCCC#Cc1ccc2c(c1)O[C@@H](CN(C)Cc1cccnc1)[C@H](C)CN([C@@H](C)CO)S2(=O)=O	.	.	-73	4	.
COc1cc(SC)ccc1C(=O)Nc1ccccc1C#N	27	3	99*	43*	3
COc1ccc(C(=O)c2nc3c(n2O)CCCCC3)cc1	13	2	0	28	.
CCCc1ccc(OCc2nc(-c3ccc(NC(=O)c4ccco4)cc3)no2)cc1	69	3	-15	62*	.
CCOC(=O)c1c(CN2CCC(C)CC2)n(C)c2cc(Br)c(OC)cc12	9	0	.	.	40*
COc1ccccc1N1CCN(/N=C/c2cccc(OC)c2O)CC1	75	2	.	.	44*
CC(=O)c1ccc(OCc2cc(C(=O)NCCN3CCCC(O)C3)no2)cc1 (stereo not given)	-6	1	27	3	-1
Nc1nc(Nc2ccc(Cl)cc2Cl)nc(C(F)(F)F)n1	69	7	31	64*	.
Cn1c(=NC(=O)C(C)(C)C)sc2cccc(F)c21	18	1	-6	18	6
CCOC(=O)/C(C#N)=C1/C=CN(c2ccccc2)C=N1	59	2	.	37	5
